What follows are compounds tested on PC9 (assay: area under confluence curve of compound monotherapy; compare to DMSO control AUC of the same experiment (AUC (confluence x time, arbitrary))). Conditions: 5 nM; DMSO control AUC in same experiment: 29563.
Procedure: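 compare to DMSO control AUC of the same experiment; Monotherapy arm of the osimertinib DTP screen: EGFR-mutant NSCLC cells were treated with the test compound alone at a fixed dose (highest dose with <50% inhibition of parental cells, or 1 uM), then switched to drug-free medium at the DTP stage. IncuCyte confluence was tracked and AUC computed in Prism. AUC scale depends on experiment duration, so each row carries the same-experiment DMSO control AUC (monotherapy activity = DMSO AUC minus monotherapy AUC). The monotherapy value is shared between screen formats.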
For `NC(=O)Nc1cc(-c2cccc(F)c2)sc1C(=O)N[C@H]1CCCNC1`, the “area under confluence curve” value was 26800.

Same assay, conditions: 10 nM; DMSO control AUC in same experiment: 18385
`Cc1nc(-c2nc(-c3ccc(OC(F)(F)F)cc3)no2)nn1Cc1cccc(N2CCC(S(C)(=O)=O)CC2)c1` was tested, and the “area under confluence curve” value was 18100.

Same assay, conditions: 10 nM; DMSO control AUC in same experiment: 19076
With `Cc1nc(-c2nc(-c3ccc(OC(F)(F)F)cc3)no2)nn1Cc1cccc(N2CCC(S(C)(=O)=O)CC2)c1` the “area under confluence curve” value was 18900.

Same assay, conditions: 100 nM; DMSO control AUC in same experiment: 20347
`Cc1nc(Nc2n[nH]c3c2CN(C(=O)N[C@H](CN(C)C)c2ccccc2)C3(C)C)c2sccc2n1` was tested, and the “area under confluence curve” value was 22800.

Same assay, conditions: 100 nM; DMSO control AUC in same experiment: 21341
`C[C@@]1(C(=O)Nc2ccc(F)nc2)CCCN1c1nc(Nc2cc(C3CC3)n[nH]2)c2cccn2n1` was tested, and the “area under confluence curve” value was 20100.

Same assay, conditions: 100 nM; DMSO control AUC in same experiment: 21913
For `Nc1ccc(/C=C/C(=O)NCc2cc3cc(-c4ccc(C(=O)N5CCC(F)(F)CC5)cc4)cc(-c4ccc(F)cc4)c3o2)cn1`, the “area under confluence curve” value was 22800.

Same assay, conditions: 100 nM; DMSO control AUC in same experiment: 27958
With `COC(=O)c1ccc([C@H]2c3[nH]c4ccccc4c3C[C@H](C(=O)OC)N2C(=O)CCl)cc1` the “area under confluence curve” value was 27800.

Same assay, conditions: 100 nM; DMSO control AUC in same experiment: 28334
With `CNC(=O)c1cccc(-c2ccc3c(N4CCOC[C@@H]4C)nc(N4CCOC[C@@H]4C)nc3n2)c1` the “area under confluence curve” value was 24900.

Same assay, conditions: 100 nM; DMSO control AUC in same experiment: 30326
With `COC(=O)c1ccc([C@H]2c3[nH]c4ccccc4c3C[C@H](C(=O)OC)N2C(=O)CCl)cc1` the “area under confluence curve” value was 27300.

Same assay, conditions: 100 nM; DMSO control AUC in same experiment: 30580
`C[C@@]1(C(=O)Nc2ccc(F)nc2)CCCN1c1nc(Nc2cc(C3CC3)n[nH]2)c2cccn2n1` was tested, and the “area under confluence curve” value was 30100.

Same assay, conditions: 100 nM; DMSO control AUC in same experiment: 31219
For `COC[C@H]1Cn2cc(-c3nc(Nc4ccnn4C)ncc3C)nc2C(=O)N1Cc1ccc(F)c(F)c1`, the “area under confluence curve” value was 30900.

Same assay, conditions: 100 nM; DMSO control AUC in same experiment: 44384
For `O=C(NC[C@H](O)CN1CCc2ccccc2C1)c1ccnc(NC2CCC2)c1`, the “area under confluence curve” value was 43300.

Same assay, conditions: 100 nM; DMSO control AUC in same experiment: 45737
With `COC(=O)c1ccc([C@H]2c3[nH]c4ccccc4c3C[C@H](C(=O)OC)N2C(=O)CCl)cc1` the “area under confluence curve” value was 46100.

Same assay, conditions: 100 nM; DMSO control AUC in same experiment: 49143
With `C[C@@]1(C(=O)Nc2ccc(F)nc2)CCCN1c1nc(Nc2cc(C3CC3)n[nH]2)c2cccn2n1` the “area under confluence curve” value was 48900.

Same assay, conditions: 100 nM; DMSO control AUC in same experiment: 49189
With `COC[C@H]1Cn2cc(-c3nc(Nc4ccnn4C)ncc3C)nc2C(=O)N1Cc1ccc(F)c(F)c1` the “area under confluence curve” value was 46200.

Same assay, conditions: 300 nM; DMSO control AUC in same experiment: 20197
`Nc1nc(Nc2ccc3c(c2)CCC(N2CCCC2)CC3)nn1-c1cc2c(nn1)-c1ccccc1CCC2` (centres undefined) was tested, and the “area under confluence curve” value was 19600.

Same assay, conditions: 300 nM; DMSO control AUC in same experiment: 30008
`Nc1nc(Nc2ccc3c(c2)CCC(N2CCCC2)CC3)nn1-c1cc2c(nn1)-c1ccccc1CCC2` (centres undefined) was tested, and the “area under confluence curve” value was 28200.

Same assay, conditions: 1000 nM; DMSO control AUC in same experiment: 18733
For `O=C(N[C@@H](C1CC1)C(F)(F)F)c1cc(-c2cnn3cc(-c4ccc(F)cc4)cnc23)cs1`, the “area under confluence curve” value was 18000.

Same assay, conditions: 1000 nM; DMSO control AUC in same experiment: 21594
`O=C([C@@H](Cc1cccc(C(F)(F)F)c1)NS(=O)(=O)c1cc(F)c2c(c1)CCNC2)N1CCCC1` was tested, and the “area under confluence curve” value was 20800.

Same assay, conditions: 1000 nM; DMSO control AUC in same experiment: 22064
`C[C@@H]1COCCN1c1cc(C2([S@](C)(=N)=O)CC2)nc(-c2cc[nH]c3nccc2-3)n1` was tested, and the “area under confluence curve” value was 21700.
With `O=C(c1cc(Cc2n[nH]c(=O)c3ccccc23)ccc1F)N1CCN(C(=O)C2CC2)CC1` [Olaparib] the “area under confluence curve” value was 20000.

Same assay, conditions: 1000 nM; DMSO control AUC in same experiment: 27958
For `CN1CCN(c2nc(C3=C(c4c[nH]c5ccccc45)C(=O)NC3=O)c3ccccc3n2)CC1` [Sotrastaurin], the “area under confluence curve” value was 27000.

Same assay, conditions: 1000 nM; DMSO control AUC in same experiment: 28684
In the case of `C[C@@H](Nc1cc(F)cc(F)c1)c1cc(C(=O)N(C)C)cc2c(=O)cc(N3CCOCC3)oc12`, the “area under confluence curve” value is reported as 28100.

Same assay, conditions: 1000 nM; DMSO control AUC in same experiment: 29345
`Cc1cc(Nc2ncnc3ccc(NC4=NC(C)(C)CO4)cc23)ccc1Oc1ccn2ncnc2c1` [Tucatinib] was tested, and the “area under confluence curve” value was 29400.
For `CS(=O)(=O)CCNCc1ccc(-c2ccc3ncnc(Nc4ccc(OCc5cccc(F)c5)c(Cl)c4)c3c2)o1` [Lapatinib], the “area under confluence curve” value was 20900.

Same assay, conditions: 1000 nM; DMSO control AUC in same experiment: 30002
For `Cc1cc(Nc2ncnc3ccc(NC4=NC(C)(C)CO4)cc23)ccc1Oc1ccn2ncnc2c1` [Tucatinib], the “area under confluence curve” value was 30200.

Same assay, conditions: 1000 nM; DMSO control AUC in same experiment: 30326
`CCN(c1cc(-c2ccc(CN3CCOCC3)cc2)cc(C(=O)NCc2c(C)cc(C)[nH]c2=O)c1C)C1CCOCC1` [Tazemetostat] was tested, and the “area under confluence curve” value was 29400.

Same assay, conditions: 1000 nM; DMSO control AUC in same experiment: 30578
In the case of `Cc1nc2nc(C)c(O[C@@H]3CCN(c4ccc(-c5ccc(CN6CCOCC6)nn5)cc4)C3)c(C)n2n1`, the “area under confluence curve” value is reported as 30800.
For `C[C@@H](Nc1cc(F)cc(F)c1)c1cc(C(=O)N(C)C)cc2c(=O)cc(N3CCOCC3)oc12`, the “area under confluence curve” value was 29100.

Same assay, conditions: 1000 nM; DMSO control AUC in same experiment: 30580
For `C[C@@H](Nc1cc(F)cc(F)c1)c1cc(C(=O)N(C)C)cc2c(=O)cc(N3CCOCC3)oc12`, the “area under confluence curve” value was 28800.

Same assay, conditions: 1000 nM; DMSO control AUC in same experiment: 30604
With `Cc1cc2ncnn2cc1Nc1ncc2c(n1)n(C1CCOCC1)c(=O)n2C` the “area under confluence curve” value was 30500.
`C[C@@H]1COCCN1c1cc(C2([S@](C)(=N)=O)CC2)nc(-c2cc[nH]c3nccc2-3)n1` was tested, and the “area under confluence curve” value was 30800.
In the case of `O=C(c1cc(Cc2n[nH]c(=O)c3ccccc23)ccc1F)N1CCN(C(=O)C2CC2)CC1` [Olaparib], the “area under confluence curve” value is reported as 30200.

Same assay, conditions: 1000 nM; DMSO control AUC in same experiment: 31219
`CN(C)C/C=C/C(=O)Nc1ccc(C(=O)Nc2cccc(Nc3ncc(Cl)c(-c4c[nH]c5ccccc45)n3)c2)cc1` was tested, and the “area under confluence curve” value was 31000.

Same assay, conditions: 1000 nM; DMSO control AUC in same experiment: 31239
For `O=C(CCCCCCC(=O)Nc1ccccc1)NO` [Vorinostat], the “area under confluence curve” value was 29400.

Same assay, conditions: 1000 nM; DMSO control AUC in same experiment: 31840
In the case of `CCOC(=O)c1ccnc(CNCC(=O)N(CC)CCN(C)C)c1`, the “area under confluence curve” value is reported as 30800.

Same assay, conditions: 1000 nM; DMSO control AUC in same experiment: 43316
`C[C@@H](c1ccc2nccn2c1)n1nnc2ncc(-c3cnn(C)c3)nc21` [Savolitinib] was tested, and the “area under confluence curve” value was 43600.
`C[C@@H](Nc1cc(F)cc(F)c1)c1cc(C(=O)N(C)C)cc2c(=O)cc(N3CCOCC3)oc12` was tested, and the “area under confluence curve” value was 42700.

Same assay, conditions: 1000 nM; DMSO control AUC in same experiment: 48219
With `O=C(CCCCCCC(=O)Nc1ccccc1)NO` [Vorinostat] the “area under confluence curve” value was 47800.

Source: the supplement of paper PMC9794691
